High-throughput results (PubChem BioAssay)
A selection: hits, their analogues and other compounds. The true share with any hit is near 2.2%.
MEKK3 PB1 HTS – MEKK3-MEK5 PB1 interaction, increase or decrease | bead-based flow cytometry, Alexa488-MEK5 binding to MEKK3; actives lie on both sides; 0 = blocked by unlabeled MEK5, 100 = vehicle | binding response (% of control), % at 10 µM | hit rate 1.4% among 290,000 | AID 1529;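 active = binding response more than 3 SD above or below the average of its plate-row segment, actives on both sides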;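 note: Alexa488 bead fluorescence after subtracting the streptavidin-only scavenger bead signal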
Target sequence (Q99759 whole entry, looked up): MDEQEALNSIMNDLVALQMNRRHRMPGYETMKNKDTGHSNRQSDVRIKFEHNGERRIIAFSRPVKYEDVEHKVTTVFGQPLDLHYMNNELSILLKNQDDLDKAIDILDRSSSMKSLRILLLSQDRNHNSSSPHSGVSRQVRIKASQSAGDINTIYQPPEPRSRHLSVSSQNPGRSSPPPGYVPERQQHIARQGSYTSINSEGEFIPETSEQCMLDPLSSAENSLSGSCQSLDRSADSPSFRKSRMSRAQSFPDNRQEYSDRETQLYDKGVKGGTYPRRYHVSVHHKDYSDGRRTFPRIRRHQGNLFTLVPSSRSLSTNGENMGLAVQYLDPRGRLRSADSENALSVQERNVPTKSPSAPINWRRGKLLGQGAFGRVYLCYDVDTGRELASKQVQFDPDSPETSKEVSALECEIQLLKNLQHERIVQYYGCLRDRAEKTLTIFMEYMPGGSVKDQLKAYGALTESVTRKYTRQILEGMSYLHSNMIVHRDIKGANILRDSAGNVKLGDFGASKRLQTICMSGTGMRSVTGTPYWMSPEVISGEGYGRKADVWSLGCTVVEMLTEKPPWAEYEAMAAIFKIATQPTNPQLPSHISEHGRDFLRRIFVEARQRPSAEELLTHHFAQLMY
MEKK2 mut-MEK5 – signal of MEK5 binding to mutant human MEKK2 PB1 domain. percent response, % at 10 µM. hit rate 0.35% among 290,000. bead flow cytometry, Alexa488-MEK5 binding to MEKK2 mutant; in the data active = percent response above about 24%, passing the limit was not always enough
VLA-4 inh – inhibition in a human VLA-4 binding assay; P13612; VLA-4 expressing cells, ligand binding flow cytometry; inhibition, % (about 7 µM as worked out from the volumes in the protocol); hit rate 0.2% among 330,000; AID 2557; in the data active = inhibition above about 50%
MEKK2wt PB1 HTS – raises or lowers MEK5 binding to wildtype human MEKK2 PB1 domain | Q9Y2U5 | bead flow cytometry, Alexa488-MEK5 binding to MEKK2 WT; actives lie on both sides | binding response (% of control), % at 10 µM | hit rate 1.1% among 290,000 | AID 1531; in the data active = binding response below about 67% or above about 130%
* = called active by the depositor; · = no result given; ! = not active in a repeat; [ ] = another dose, or the depositor's remark.

SMILES	MEKK3 PB1 HTS	MEKK2 mut-MEK5	VLA-4 inh	MEKK2wt PB1 HTS
Cc1cccc2c(=O)c(Br)c(C)n(Cc3ccccc3)c12	89.0	-6.0	2.9	88.0
CC(C)CCN1CCC(N)=NC1=O	122.0	534.0*	·	422.0*
N#Cc1c(-c2ccccc2)nc(-c2ccccc2)nc1N1CCOCC1	100.0	5.0	11.7	98.0
CN(C)S(=O)(=O)c1ccc(C(=O)OCC(=O)Nc2sc3c(c2C#N)CCCCC3)cc1	108.0	3.0	5.2	103.0
Cn1c2ccccc2c(=O)c2ccc(C#Cc3ccc(N)cc3)cc21	102.0	8.0	-32.0	22.0*
CCc1ccc(NC(=O)C2CCN(S(=O)(=O)c3cccs3)CC2)cc1	100.0	-6.0	8.6	95.0
CCOc1ccc(/C=C/C2=Cc3c(sc(NC(=O)CSc4n[nH]c(N)n4)c3C#N)C(C)(C)C2)cc1	89.0	-8.0	-296.7	31.0*
CCNC(=O)CC1SC(=Nc2ccc(C)cc2)N(CC)C1=O (configuration not stated)	108.0	3.0	5.3	112.0
CC1(C)CC(=O)/C(=C\c2cccc([N+](=O)[O-])c2)C(C)(C)N1	132.0*	1.0	-13.7	107.0
Oc1c(/C=C/C=C/C=Nc2ccccc2)sc(=S)n1Cc1ccccc1	21.0*[inhibitor]	0.0	-465.3	·
c1ccc2c(c1)nc(Nc1ccc(N3CCCCC3)cc1)c1nncn12	99.0	2.0	3.3	-4.0*
COCCn1c(-c2ccc(OC)cc2)cnc1N	95.0	-4.0	0.7	-6.0*
CC1CCC(C(C)C)C(OC(=O)Cn2c(-c3ccc(Br)cc3)[n+](C)c3ccccc32)C1 (configuration not stated)	97.0	11.0	2.2	147.0*!
CN(CCCNC(=O)c1cc2c(Cl)nc3ccccc3c2s1)Cc1ccccc1	110.0	44.0	10.7	193.0*
COc1ccc(C(=O)Nc2nnc(S(=O)(=O)N3CCOCC3)s2)cc1	104.0	6.0	2.6	103.0
CN(CC(=O)Nc1ccc(F)c(F)c1)S(=O)(=O)c1cccc2cccnc12	101.0	2.0	-0.6	97.0
COC(=O)c1cc2c(ccn2-c2ccc(F)cc2)n1CC(C)C	105.0	2.0	2.2	108.0
CC1(C)N=C(N)N=C(N)N1c1ccc(OCCCOc2ccccc2)c(Cl)c1	116.0	46.0*	-17.5	165.0*
CCCN1CCN(C(=O)C2CCN(c3nnc(C)c4c(C)n(-c5ccc(C)cc5)nc34)CC2)CC1	113.0	134.0*	1.1	109.0
CCN(CC)c1ccc(/C=C/C(=O)c2cccnc2)cc1	89.0	-7.0	50.3*	90.0
CCOc1ccc(-c2cc(C(=O)OC)[nH]n2)cc1	162.0*	880.0*	3.3	97.0
O=C(OCC(=O)N1CCN(c2ccccc2)CC1)c1cccc([N+](=O)[O-])c1	·	·	0.8	·
O=C(NC1CCCCC1)N(C1=NCCCCC1)c1ccc(Br)cc1	106.0	4.0	13.6	15.0*
CCOCCCNc1ccc(N2C(=O)C3CCCCC3C2=O)cc1[N+](=O)[O-] (configuration not stated)	104.0	1.0	5.8	102.0
CN1CCN(C(=O)C2CCCN(S(=O)(=O)c3ccc(Cl)cc3)C2)CC1 (configuration not stated)	101.0	4.0	-9.6	102.0
SMILES	MEKK3 PB1 HTS	MEKK2 mut-MEK5	VLA-4 inh	MEKK2wt PB1 HTS
Cc1ccccc1CSc1nnc(-c2cnccn2)n1C	99.0	-2.0	12.4	99.0
Cc1ccc(C2C(C#N)=C(N)Oc3cc(N)ccc32)cc1 (configuration not stated)	100.0	2.0	-26.4	103.0
COc1ccc2oc(=O)c(C(=O)OCc3ccccc3)cc2c1	108.0	3.0	6.3	104.0
CC1Cc2ccccc2N1S(=O)(=O)c1cccc(C(=O)NCCCO)c1 (configuration not stated)	112.0	17.0	-5.7	109.0
Cc1ccc(OCC(=O)NC(=S)Nc2ccc(Br)c(C)n2)cc1	102.0	6.0	-1.2	102.0
CCn1c(O)c(C=C2N=c3ccccc3=N2)sc1=S	97.0	-5.0	-12.8	90.0
O=S(=O)(c1ccccc1)c1nnn2c1nc(NC1CCN(Cc3ccccc3)CC1)c1cc(Cl)ccc12	106.0	33.0*	20.5	138.0*
